# High-throughput results from PubChem.
# Gal4-VP16 FLuc: inhibits Gal4-VP16 luciferase reporter, ROR gamma counter-screen; hit rate 3.5% among 310,000; AID 2546; Drosophila S2 Gal4-VP16 UAS-luciferase, luminescence, 20 h; Potency, µM (titrated, usually from 53.6 µM), usual class: inhibitors;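 also: Gal4-VP16 expression switched on by copper sulfate through the metallothionein promoter; nearly all actives have a fitted effect of over 50% in size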
# HEK293 tox: cytotoxic in the GLP-1 receptor inverse agonist counter-screen | hit rate 0.13% among 410,000 | Potency, µM (series often up to 38.3 µM), actives largely listed as inhibitors | HEK293 cAMP-luciferase reporter cells, luminescence, 24 h;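 also: loss of luciferase light is scored as toxicity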
#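 To flag toxic compounds, the library was rerun on cells for 24 hr at 37 deg C and 5% CO2. Viability-linked luminescence was captured 12 min after adding luciferase detection reagent.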
# GLP-1R agonist: agonists of human GLP-1 receptor; P43220; HEK293 GLP-1R CRE-luciferase, luminescence, 4-6 h; cells express a hypersensitive GLP-1R form; Potency, µM (doses to about 45.6 µM), most hits filed as activators; hit rate 0.007% among 380,000; AID 624172
# GLP-1R inv ag: GLP-1 receptor (human) inverse agonism. Potency, µM (highest dose often 38.3 µM), usual class: inhibitors. P43220. hit rate 1.6% among 410,000. HEK293 GLP-1R CRE-luciferase, luminescence, 24 h; GLP-1R form is constitutively active; also: nearly all actives have a fitted effect of over 55% in size
#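 Stable HEK293 clone (constitutively active GLP-1R + cAMP-response luciferase); 200 cells/uL plated, 12 h pre-culture, compound 24 hr, 37 deg C/5% CO2; detection reagent 12 min RT; luminescence.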
# RORgamma inh: inhibitors of mouse ROR gamma transcriptional activity; P51450; Drosophila S2 Gal4-RORgamma UAS-luciferase reporter, 20 h; Potency, µM (titrated, usually from 53.6 µM), actives largely listed as inhibitors; hit rate 5.4% among 310,000; also: nearly all actives have a fitted effect of over 60% in size
# Target sequence (P51450 whole entry, looked up, the tested form may be a part): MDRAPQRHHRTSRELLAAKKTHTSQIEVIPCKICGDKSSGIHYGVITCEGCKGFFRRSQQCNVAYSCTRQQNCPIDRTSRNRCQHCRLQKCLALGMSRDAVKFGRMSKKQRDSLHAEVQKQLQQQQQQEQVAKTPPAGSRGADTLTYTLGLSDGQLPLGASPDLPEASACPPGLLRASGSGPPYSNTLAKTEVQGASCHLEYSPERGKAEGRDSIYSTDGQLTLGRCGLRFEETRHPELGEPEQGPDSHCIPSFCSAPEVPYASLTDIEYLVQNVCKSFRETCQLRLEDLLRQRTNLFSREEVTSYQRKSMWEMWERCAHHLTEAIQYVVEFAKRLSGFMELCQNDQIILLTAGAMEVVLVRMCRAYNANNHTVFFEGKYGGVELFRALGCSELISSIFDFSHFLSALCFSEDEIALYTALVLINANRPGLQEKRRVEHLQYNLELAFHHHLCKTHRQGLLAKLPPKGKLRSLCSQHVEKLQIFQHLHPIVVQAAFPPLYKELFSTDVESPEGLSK
#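 In this cell-based reporter format, copper sulfate (700 uM final) drives Gal4–ROR gamma fusion expression from a metallothionein promoter in Drosophila Schneider cells; compounds preincubated 1 hr, reporter read after 20 hr at ambient temperature.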
# Numbers stand for hits; - = inactive; ? = inconclusive; . = no result shown; [ ] = another dose, or the depositor's remark. An excerpt weighted towards active compounds, which were near 5.9% of everything screened. Calls follow the shape of the dose curve; as a rule, active = well fitted curve in the direction sought with a large enough effect; inconclusive = small, poorly fitted or top-dose-only effect, or another doubt; inactive = no such curve, though single readings can be large; an effect the other way counts as inactive or inconclusive.
SMILES,Gal4-VP16 FLuc,HEK293 tox,GLP-1R agonist,GLP-1R inv ag,RORgamma inh
CCOC(=O)c1nnc(-c2ccccc2)nc1N1CCSCC1,-[10 µM],-,-,-,-
CCCCCCC(=O)N(O)C1CC(=O)N(Cc2ccccc2)C1=O (stereo unspecified),-,-,-,-,10µM
Cc1ccc(Sc2ncccc2C(=O)NCc2cc([N+](=O)[O-])ccc2O)c(C)c1,7.1µM,-,-,-,5µM
N#CC1=C(N)OC2=C(CCc3ccccc32)C1c1ccccc1 (stereo unspecified),-,-,-,1.3µM,-
COC(=O)c1ccccc1NC(=O)C1=C(C)C(=O)OC12CCC(C)CC2 (stereo unspecified),.,-,.,?,.
Cc1ccc(O)c(-c2cc(-c3cccc(Br)c3)n[nH]2)c1,-,-,-,10µM,-
COC(=O)c1cccc(Nc2nc3ccccc3nc2C)c1,13µM,-,-,?,-
CC(=O)Nc1ccc(/C(C)=N/Nc2nc(Nc3ccccc3)nc(N3CCOCC3)n2)cc1,?,-,-,?,10µM
CC1CC=CC2C1C(=O)N(Cc1ccccc1)C2c1ccoc1 (stereo unspecified),-,.,.,.,-
CC1=CC(C)(C)Nc2ccc(OC(=O)CCN3C(=O)c4ccccc4C3=O)cc21,5.62µM,-,-,-,?
Cc1nn(CCC(=O)NNC(=S)Nc2ccccc2)c(C)c1Br,?,-,-,-,0.32µM
NS(=O)(=O)c1ccc(CNC(=S)NC2CCCC2)cc1,-,-,-,-,-
Cc1cnc(NC2=NCCC2)s1,?,?,-,?,7.1µM
COc1ccccc1Nc1nc2ccc(Cl)cc2nc1-n1nc(C)cc1C,.,-,.,-,.
COc1ccc(C(=O)Nc2ccc3ncccc3c2)cc1,?,-,-,?,?
C=C1CCC2[C@](C)(CO)C(O)CC[C@]2(C)C1C/C=C1/C(=O)OCC1O (stereo partly specified),-,.,-,.,13µM
CC(C)Oc1ccc(CNC(=O)C2CCN(c3nc4ccccc4nc3C(F)(F)F)CC2)cc1,.,-,.,?,.
Cc1ccc(-n2cc(-c3ccc([N+](=O)[O-])cc3)[nH]c2=S)c(C)c1,6.31µM,-,-,?,1.26µM
Cc1noc2ncnc(N3CCCC(C(=O)Nc4cccc(C(F)(F)F)c4)C3)c12 (stereo unspecified),.,-,.,?,.
COc1ccc(C(NC(=O)c2cccnc2)c2cc(Cl)c3cccnc3c2O)cc1OC (stereo unspecified),4µM,-,-,?,2µM
COc1ccc(/C=N/NS(=O)(=O)c2ccc(C)cc2)cc1OC(=O)c1ccccc1,-,-,-,?,-
C=CCn1c(-c2cc3cccc(OC)c3o2)n[nH]c1=S,?,?,-,-,3.5µM
Brc1cc(Oc2cc(Br)c(Br)c(Br)c2Br)c(Br)c(Br)c1Br,-,.,.,.,-
O=C(NC1CC(=O)N(c2cccc(F)c2)C1)C1CC1 (stereo unspecified),.,-,.,-,.
Cc1ccccc1N=C1NC(=O)CC(c2ccccc2)S1 (stereo unspecified),?,-,-,?,8.91µM
SMILES,Gal4-VP16 FLuc,HEK293 tox,GLP-1R agonist,GLP-1R inv ag,RORgamma inh
CC(C)(C)c1cc(C(=O)N/N=C/c2ccccc2O)n(-c2ccccc2)n1,1.12µM,?,-,?,0.631µM
CCNC(=O)NC(=O)COC(=O)CCCc1nc2ccccc2s1,-,-[0.307 µM],-,-[0.307 µM],-
CC(=O)N1/C(=C/c2ccc(N(C)C)cc2)C(=O)c2ccccc21,?,?,-,10µM,?
C=CCn1c(-c2cccc(OC)c2OC)n[nH]c1=S,?,-,-,-,11µM
CCCCOc1ccccc1C(=O)NNC(=S)NC(=O)c1ccccc1[N+](=O)[O-],?,-,-,-,14µM
COc1ccc(N(CC(=O)Nc2cc(Cl)ccc2C)S(=O)(=O)c2c(C)n[nH]c2C)cc1,-,?,-,4.5µM,-
COc1ccc(C(=O)CC(=O)c2ccccc2)cc1,.,-,-,-,.
O=C(Nc1nc(-c2ccccn2)cs1)c1cccc(-n2cnnn2)c1,-,-,-,?,5.01µM
O=C(Nc1ccc(Cl)c(Cl)c1)Nc1nnc(CC2=CCCCC2)s1,12.6µM,-,-,-,?
CSc1cc(-c2ccccc2)n(C)c(=O)c1C#N,-,-,-,-,-
Cn1cc(/C=C(\C#N)C(=O)Nc2ncc(Cc3ccc(Cl)cc3)s2)c2ccccc21,2.51µM,-,-,-,2µM
Fc1ccc(NC(=S)Nc2ccc(Cl)cc2Cl)cc1,-,-,-,-,?
CNC(=O)C1CCC(Cn2c(=O)c3sccc3n(CC(=O)Nc3ccc(C)cc3C)c2=O)CC1 (stereo unspecified),.,-,.,-,.
Cc1cccc(C)c1NC(=O)CCCSc1nnc(-c2ccc(F)cc2)n1-c1ccccc1,-,-,-,?,?
O=C(Nc1ccccc1)C1=C[C@H](c2ccccc2)C[C@H](OCCCCO)O1,.,-,-,-,.
C=C1CC/C=C(\C)CC[C@@H]2[C@@H]1CC2(C)C,-,.,.,.,-
CC(=O)N1CCCC1c1nc2ccccc2n1Cc1ccccc1C (stereo unspecified),.,-,.,-,.
CC(C)Cc1nc(SCC(=O)N2CCCCC2)c2c(=O)n(C)c(=O)n(C)c2n1,-,-,-,10µM,-
Cc1cc(C)nc(SCCN(C)C)n1,-,-,-,-,-
CCOc1ccc(/C=N/NC(=O)c2c(-c3ccccc3)noc2C)cc1,?,-,-,-,?
O=C(Nc1ccccc1Oc1ccccc1)c1cc([N+](=O)[O-])ccc1Cl,-,-,-,4.5µM,?
CCOC(=O)[C@H]1[C@H]2COc3ccccc3[C@@H]2N2C(=O)c3cc(Br)ccc3NC(=O)[C@@]12C,.,-,-,?,.
O=C(Nc1ccccc1)OCCCCOC(=O)Nc1ccccc1,.,-,-,-,.
Cc1ccc(/C=C2/CNC/C(=C\c3ccc(C)cc3)C2=O)cc1,7.08µM,.,.,.,3.55µM
COC(=O)c1cc(OC)c(=O)c2c(OC)c(OC)ccc2c1,-,.,.,.,-
SMILES,Gal4-VP16 FLuc,HEK293 tox,GLP-1R agonist,GLP-1R inv ag,RORgamma inh
COc1cc(NC(=O)c2cnc3c(-c4ccc(F)cc4)c(C)nn3c2C)cc(OC)c1,.,-,.,?,.
O=c1c2ccccc2sn1-c1nccs1,?,-,-,-,8.9µM
CCOC(=O)N1CCN(C(=O)c2ccc3c(=O)n(CCc4ccccc4)c(=S)[nH]c3c2)CC1,-,-,-,-,7.1µM
COc1ccccc1/C=C1\SC(=S)N(CCC(=O)NC2=NCCS2)C1=O,-,-,-,-,4.5µM
CC(C)C(=O)SCCCCCCC(=O)Nc1nc(-c2ccccc2)cs1,?,.,.,.,-
CC(C)(C)c1ccc(/C=N/Nc2ccc(C(=O)O)cc2)cc1,17.8µM,-,-,-,0.02µM
O=C(O)c1cc(/C=C/C(=O)c2cc(F)ccc2O)c2c(c1)COCO2,10µM,-,-,-,13µM
COc1ccc(/C(C)=N/NC(=S)Nc2cc(C)ccc2C)cc1,11µM,3.5µM,-,?,2.8µM
C=CC(C)(O)CC1[C@@]2(C)CCCC(C)(C)C2CC[C@]1(C)O (stereo partly specified),-,.,.,.,-
